Measurements reported in the supplement of paper PMC3545927.
The other results are listed elsewhere or left out. No count for the full screen is at hand.

Target: furin, P09958
Assay: furin cleavage Z-score vs untreated control; higher = more cleavage, active = 3.5 or more, inactive = 1 or less, 8 variable residues between constant flanks
Method in brief: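 The cleavage Z-score was derived for purified furin acting on 8-mer peptides held on magnetic beads and fused to a cDNA oligonucleotide. Digests lasted 7.5, 15 or 30 min at 1:10 enzyme:substrate in 50 mM HEPES pH 7.5 with CaCl2 and NaCl. Sequencing counts of released DNA, log-transformed against furin-free reactions, were lowess-adjusted and scaled by median absolute deviation.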

Chain of furin, P09958 (P09958 whole entry): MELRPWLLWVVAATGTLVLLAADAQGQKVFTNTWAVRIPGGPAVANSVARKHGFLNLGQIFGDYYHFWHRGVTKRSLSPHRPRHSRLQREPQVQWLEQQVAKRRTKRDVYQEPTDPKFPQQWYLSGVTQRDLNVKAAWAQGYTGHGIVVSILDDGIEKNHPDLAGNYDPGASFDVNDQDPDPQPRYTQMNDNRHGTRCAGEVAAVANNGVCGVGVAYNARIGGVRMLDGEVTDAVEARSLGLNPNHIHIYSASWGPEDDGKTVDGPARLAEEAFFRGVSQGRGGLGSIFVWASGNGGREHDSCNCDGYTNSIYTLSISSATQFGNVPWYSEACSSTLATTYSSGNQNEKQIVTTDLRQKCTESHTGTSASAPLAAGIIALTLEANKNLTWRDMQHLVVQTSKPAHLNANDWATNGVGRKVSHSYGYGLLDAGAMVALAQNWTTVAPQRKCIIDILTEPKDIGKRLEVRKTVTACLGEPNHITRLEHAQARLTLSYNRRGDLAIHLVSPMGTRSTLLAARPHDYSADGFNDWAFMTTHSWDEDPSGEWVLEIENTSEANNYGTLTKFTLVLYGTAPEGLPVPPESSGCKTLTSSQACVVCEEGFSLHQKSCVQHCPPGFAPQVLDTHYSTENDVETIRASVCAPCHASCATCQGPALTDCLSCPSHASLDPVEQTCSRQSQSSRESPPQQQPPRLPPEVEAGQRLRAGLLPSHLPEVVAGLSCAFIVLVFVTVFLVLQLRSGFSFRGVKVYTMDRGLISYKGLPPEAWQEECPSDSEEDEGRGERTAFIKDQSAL

Sequence | furin cleavage Z-score (7.5 min) | furin cleavage Z-score (15 min) | furin cleavage Z-score (30 min)
CASTPCSAELAGNASASA [HC2552] | -0.156 (inactive) | 0.767 (inactive) | 0.789 (inactive)
CAGLEVVTSTAGNASASA [HC2276] | 1.36 | -0.694 (inactive) | -0.958 (inactive)
CASILGIGTVAGNASASA [HC823] | -0.809 (inactive) | 0.141 (inactive) | -0.562 (inactive)
CAAYAQQTRGAGNASASA [HC676] | 0.0125 (inactive) | 0.047 (inactive) | 1.9
CAKAVDFIPVAGNASASA [HC756] | -0.823 (inactive) | -0.464 (inactive) | -0.656 (inactive)
CATPGLPVCQAGNASASA [HC933] | 0.0348 (inactive) | -0.269 (inactive) | 0.151 (inactive)
CATPQRLRRQAGNASASA [FS-570] | 7.8 (active) | 8.92 (active) | 4.33 (active)
CAEVVTSTWFAGNASASA [HC2247] | -0.0997 (inactive) | 1.76 | 0.942 (inactive)
CAIFLRLKRRAGNASASA [FS-800] | 3.63 (active) | 3.18 | 3.43
CAAMRRLKRRAGNASASA [FS-1304] | 8.73 (active) | 7.83 (active) | 8.17 (active)
CAETRRERRRAGNASASA [FS-1121] | 3.87 (active) | 4.13 (active) | 4.7 (active)
CAREQRERRRAGNASASA [FS-1155] | 0.997 (inactive) | 2.01 | 2.01
CALRRRLKRRAGNASASA [FS-361] | 7.56 (active) | 7.31 (active) | 5.73 (active)
CARFLRHTGRAGNASASA [FS-1701] | 2.28 | 1.08 | 0.702 (inactive)
CASDVVCCSMAGNASASA [HC2117] | 1.61 | -1.16 (inactive) | 0.074 (inactive)
CAMEEGSQHLAGNASASA [HC2] | -0.0457 (inactive) | -0.462 (inactive) | 1.87
CAYVTGMTTDAGNASASA [HC1211] | -0.923 (inactive) | -0.868 (inactive) | -1.18 (inactive)
CAQDAVSRTQAGNASASA [HC900] | -0.887 (inactive) | -1.13 (inactive) | -1.41 (inactive)
CADLEVVTSTAGNASASA [HC2271] | -1.06 (inactive) | 0.142 (inactive) | -0.409 (inactive)
CAGYIPLVGAAGNASASA [HC228] | -0.438 (inactive) | -0.464 (inactive) | -0.124 (inactive)
CALRRRMRRRAGNASASA [FS-1368] | 3.44 | 4.48 (active) | 4.37 (active)
CALEHRRMRRAGNASASA [FS-349] | 11 (active) | 10.5 (active) | 9.29 (active)
CASTPCSAGLAGNASASA [HC2556] | -0.924 (inactive) | -0.11 (inactive) | -0.471 (inactive)

Sequence | furin cleavage Z-score (7.5 min) | furin cleavage Z-score (15 min) | furin cleavage Z-score (30 min)
CAWEECSQHLAGNASASA [HC1668] | 2.53 | 0.743 (inactive) | 0.0767 (inactive)
CAGTPCSAHLAGNASASA [HC2476] | -0.662 (inactive) | -0.917 (inactive) | -0.0259 (inactive)
CAATPCSGSWAGNASASA [HC1823] | -0.934 (inactive) | -0.493 (inactive) | -0.88 (inactive)
CAEHVTSTWVAGNASASA [HC2175] | -1.96 (inactive) | 1.55 | 0.829 (inactive)
CARLRRAADHAGNASASA [FS-2712] | 8.97 (active) | 8.17 (active) | 7.64 (active)
CARDRRMMSQAGNASASA [FS-2653] | 0.37 (inactive) | 0.534 (inactive) | 0.367 (inactive)
CARLRRQKLSAGNASASA [FS-2576] | 0.0621 (inactive) | 0.201 (inactive) | -0.745 (inactive)
CARLRRVSHQAGNASASA [FS-1861] | -2.01 (inactive) | 0.557 (inactive) | 1.98
CARLRRRTSHAGNASASA [FS-2716] | 1.21 | 1.27 | 4.1 (active)
CARLRRVVGQAGNASASA [FS-1747] | 0.978 (inactive) | -0.277 (inactive) | 1.66
CARIRRRASQAGNASASA [FS-2032] | 3.16 | 3.54 (active) | 4.94 (active)
CARLRREPGGAGNASASA [FS-2713] | -0.934 (inactive) | -0.299 (inactive) | -0.815 (inactive)
CARLKRIISHAGNASASA [FS-2706] | 0.518 (inactive) | -1.37 (inactive) | -0.856 (inactive)
CARLRRDTQQAGNASASA [FS-2494] | 8.34 (active) | 9.45 (active) | 7.24 (active)
CAMEECSQHSAGNASASA [HC1777] | 2.1 | 0.565 (inactive) | 0.168 (inactive)
CAPPEELKFQAGNASASA [NG7] | -0.102 (inactive) | -1.12 (inactive) | 0.127 (inactive)
CARANRIVNAAGNASASA [FS-2392] | 0.0348 (inactive) | -1.24 (inactive) | -1.84 (inactive)
CATFWAKHMWAGNASASA [HC1040] | 0.313 (inactive) | -0.474 (inactive) | 0.00738 (inactive)
CARLRRRASQAGNASASA [FS-2995] | 2.66 | 4.61 (active) | 4.94 (active)
CARLRRILEVAGNASASA [FS-2433] | -1.97 (inactive) | -0.173 (inactive) | 0.88 (inactive)
CARLRRASWVAGNASASA [FS-3197] | 1.44 | 1.96 | 4.56 (active)
CARLHRFDSQAGNASASA [FS-2569] | -0.521 (inactive) | 0.134 (inactive) | 0.911 (inactive)
CARLRRTMLVAGNASASA [FS-2996] | 0.457 (inactive) | -0.166 (inactive) | 0.463 (inactive)
